Screens from PubChem BioAssay.
Compounds with a hit are over-represented: about 0.9% of the library has one in this group of screens.
CDC25B-CDK2 inh: human CDC25B-CDK2/CyclinA binding inhibition; P30305+P24941; HTRF CDC25B-CDK2/CyclinA binding, anti-His/anti-Flag; hits give high values; z-score (concentration not given with the values); actives 0.72% (n = 94,000); AID 1259370; in the data active means z-score above about 3.2
HIV TAR-Tat: HIV-1 TAR-Tat binding disruption; HIV-1 TAR RNA, Tat peptide displacement FRET; hits give high values; z-score (no concentration beside the values); actives 0.6% (n = 100,000); active means z-score of 3 or more in at least 2 runs
Numbers without * were called inactive; / = not tested or not shown.

SMILES	CDC25B-CDK2 inh	HIV TAR-Tat
O=C(NCc1ccc2c(c1)OCO2)Nc1ccc2snnc2c1	-2.3	/
NNC(=O)c1csc(-c2cccc(-n3cccc3)c2)n1	17*	/
Nc1ccc(-c2nc3ccc(-c4nc5ccc(N)cc5[nH]4)cc3[nH]2)cc1	9.9	/
O=C(Cn1c2ccccc2c2cn[nH]c(=O)c21)N1CCN(c2ccccc2)CC1	-4.8	/
O=c1[nH]c2ccc(NCc3ccc(-c4ccccc4)o3)cc2[nH]1	3.6	-0.75
N#CC1=C2SCN(C3CCCCC3)CN2C(=O)CC1c1ccccc1Cl (centres undefined)	2.1	0.56
CC1Cc2ccccc2N1S(=O)(=O)c1cn(C)cn1 (centres undefined)	/	1.1
CC1(C)Cc2nc3oc4c(NCc5cccnc5)ncnc4c3cc2CO1	/	-1.5
CN(C)CCOC(=O)c1cnn2c(C(F)(F)F)cc(-c3cccs3)nc12	-0.72	0.85
COc1ccc(-c2nnc3[nH]c(=O)n(C)c(=O)c3n2)cc1OC	-2.7	8.2*
COc1cc(C2CC(=O)N3CN(C)CSC3=C2C#N)ccc1OCc1ccccc1 (centres undefined)	4.1*	-1.3
O=C1C[C@@H](c2ccccc2)Oc2cc(O)cc(O)c21	/	1.9
CCCCN[C@H]1CS(=O)(=O)C[C@@H]1S(=O)(=O)c1ccc(F)cc1	0.67	0
O=C(Nc1ccc2snnc2c1)NC1CC1	11*	1.6
COCCNC(=O)Cn1nnc2sc3c(c2c1=O)CCC(C)C3 (centres undefined)	-1.3	0.97
CN(Cc1ccccc1)c1nc2c(c(=O)[nH]c(=O)n2C)n1Cc1ccc(F)cc1	-0.62	/
CCOCCCNC(=O)N1c2ccccc2NC2=C(C(=O)CCC2)C1c1cccs1 (centres undefined)	/	3.7
C=C1c2cccc(O)c2C(O)=C2C(=O)[C@]3(O)C(O)=C(C(N)=O)C(=O)[C@@H](N(C)C)[C@@H]3[C@@H](O)[C@H]12	/	16*
O=C(O)c1c(-c2cccc(F)c2)noc1N1CCOCC1	-0.07	0.11
CCC(=O)n1/c(=N/C(=N)N)nc(C)c2ccc(C)cc21	9*	/
Cc1ccc(S(=O)(=O)Nc2cc(Sc3nc(C)cc(C)n3)c(O)c3ccccc23)cc1	-2.3	/
O=C(NCCC1=CCCCC1)C1CCCN(S(=O)(=O)N2CCOCC2)C1 (centres undefined)	/	0.58
CN(C(=O)Cn1c(=O)oc2cc(S(=O)(=O)N3CCCCC3)ccc21)C1CCCCC1	0.05	0.67
N#CC1=C2SCN(c3ccccc3)CN2C(=O)CC1c1cccs1 (centres undefined)	17*	-0.09
Cc1c(C(=O)O)c(O)cc2c1C(=O)c1c(O)c([C@H]3O[C@H](CO)[C@@H](O)[C@H](O)[C@H]3O)c(O)c(O)c1C2=O	/	8.5*
SMILES	CDC25B-CDK2 inh	HIV TAR-Tat
Cc1ccc(S(=O)(=O)Nc2cc(S(=O)(=O)c3ccc(C)cc3)c(O)c3cccnc23)cc1	0.77	1.5
O=C1c2ccccc2-c2onc3c(N4CCOCC4)cc(NCCN4CCCC4)c1c23	-1.8	-5
CCc1ccc(CN2N=NC3C(=O)N(c4ccc(Cl)cc4)C(=O)C32)cc1 (centres undefined)	-1.4	-0.84
Nc1ccc(-c2nc3cc(N)c(Cl)cc3[nH]2)cc1	-6.2	5.5*
Cc1ccc(C2CC(=O)N3CN(c4ccc(N(C)C)cc4)CSC3=C2C#N)cc1 (centres undefined)	6.7*	-1.1
COc1cc(OC)c2nc(C)c3c(c2c1)CN(C(=O)Nc1cccc(C(F)(F)F)c1)C3	15*	/
CC(=O)N1N=C(c2cc(C)nc3ccccc23)OC1c1cccs1 (centres undefined)	/	3.8*
O=C(Nc1ccc(Br)cc1)N1CCSc2ncccc21	/	0.44
O=C1COc2cc(S(=O)(=O)NCCCN3CCc4ccccc4C3)c(Cl)cc2N1	/	0.27
NNC(=O)c1csc(-c2ccccc2)n1	-1.1	/
Cc1cc2nc(CSc3ccccc3N)c(=O)[nH]c2cc1C	/	-0.63
Cc1cc(=O)[nH]c(-c2cccs2)n1	0.45	/
CCOc1cc(C2CC(=O)N3CN(c4ccc(CC)cc4)CSC3=C2C#N)ccc1O (centres undefined)	1.2	24*
O=c1[nH]c2ccc(NCc3ccccn3)cc2[nH]1	13*	-6.5
Nc1cccc2nsnc12	-2.1	/
CCCCNc1ncnc2sc(C(=O)O)c(C)c12	/	0.95
CC1=NN(C2CCS(=O)(=O)C2)C(=O)C1(Sc1ccccc1)Sc1ccccc1 (centres undefined)	0.51	/
Cn1c(=O)c2c(nc(N3CCCCCC3)n2Cc2ccc(F)cc2)n(C)c1=O	-1.2	/
CCCN1CCN(c2cc(NCCCC(=O)O)c3c4c(onc24)-c2ccccc2C3=O)CC1	-2	-5.8
COc1ccc(S(=O)(=O)N2CCC(N3CCOCC3)CC2)cc1Cl	/	2.1
CC1CN(C(=O)CCC(=O)NCCN2CCOCC2)c2cc(Cl)ccc2O1 (centres undefined)	-1.1	-2.1
CCOC(=O)c1c(N)sc(SSc2sc(N)c(C(=O)OCC)c2C)c1C	4.4*	/
Cc1ccc(C2Nc3ccccc3NC3=C2C(=O)CC(c2cccs2)C3)cc1 (centres undefined)	-0.78	3.5
O=C1CSC(c2cccc(NS(=O)(=O)c3ccc(Cl)cc3)c2)N1 (centres undefined)	/	-0.4
O=C(O)c1cccc(O)c1O	/	9.6*
SMILES	CDC25B-CDK2 inh	HIV TAR-Tat
Cc1nn(C)cc1CN(C)C(=O)c1cc2nc(-c3ccccc3)cc(C(F)(F)F)n2n1	-0.54	/
O=c1ccc2ccc(O)cc2o1	/	0.33
CC1(C)Cc2c(sc3[nH]c(=O)n4ncnc4c23)CO1	-1.4	/
CC(C)(C)c1ccc2cc(C#N)c(C#N)cc2c1	-1.5	/
Cc1ccc(SCC(=O)OCc2cc(=O)n3c(C)csc3n2)cc1	/	0.47
Cc1ccsc1CCN1CSC2=C(C#N)C(c3ccc(Cl)cc3)CC(=O)N2C1 (centres undefined)	3.2*	2
COCC(C)NC(=O)c1cc2n(n1)C(C(F)(F)F)CC(c1ccco1)N2 (centres undefined)	-0.73	-1.1
Cc1nc(-c2ccc(C)c(S(=O)(=O)Nc3ccc(F)cc3C)c2)cs1	/	0.76
Cc1ccc(S(=O)(=O)NC(=O)Nc2ncc3c(n2)CC(c2ccco2)CC3=O)cc1 (centres undefined)	8.3*	2.8
CCOC(=O)NCS(=O)(=O)c1ccc(C)cc1	0.94	/
N#CC1=C2N=C(N)c3ccccc3N2C2=C(C(=O)CCC2)C1c1cccc(Br)c1 (centres undefined)	18*	-5.1
COc1ccccc1-c1noc2ncnc(N(CCN(C)C)Cc3ccccc3)c12	/	1.1
CC(C)Cn1c(=O)c2sccc2n2c(CCCC(=O)N3CCCCC3)nnc12	/	1.6
COc1ccc(O)c(-c2nc3c(c(=O)[nH]2)Cc2c(CO)cnc(C)c2O3)c1	2	11*
COc1ccccc1-c1cc(C(=O)O)c2ccccc2n1	-0.81	-3.6
CCNc1cc(N2CCN(CCO)CC2)c2noc3c2c1C(=O)c1ccccc1-3	8.1*	15*
O=C(NCc1cccc(Cl)c1)c1sc(=S)n2c1[nH]c(=O)c1ccccc12	/	2.9
Nc1ccc2nc(/C=C/c3ccccc3)[nH]c2c1	-2.8	-1.3
CCN(CC)S(=O)(=O)c1ccc2c(c1)nc(CN1CCN(S(=O)(=O)CC)CC1)n2C	/	0.61
CCN1CCN(c2cc(Nc3ccc4c(c3)OCO4)c3c4c(onc24)-c2ccccc2C3=O)CC1	1.2	1.1
CCC(=O)Nc1ccc2c(c1)sc(=O)n2C	/	1.1
O=c1cc(-c2cccnc2)nc2cc(-c3ccco3)[nH]n12	19*	/
Cc1ccc(C(=O)NC2CCCCC2)cc1NC(=O)C1=CSCCO1	/	1.9
COc1ccc(CC(=O)NN)cc1OC	-1.6	/
